From PubChem BioAssay AID1508647 (National Center for Advancing Translational Sciences (NCATS), 2021) come the findings set out here.

The list shows a part of the results. Inconclusive results are not listed. Activity calls are given as the source filed them. Calls follow the shape of the dose curve; as a rule, active = well fitted inhibition curve with a large enough effect; inconclusive = small, poorly fitted or top-dose-only effect, or another doubt; inactive = no such curve, though single readings can be large or run the other way.

Sequence of Peripheral myelin protein 22 (Rattus norvegicus) (P25094 whole entry, looked up): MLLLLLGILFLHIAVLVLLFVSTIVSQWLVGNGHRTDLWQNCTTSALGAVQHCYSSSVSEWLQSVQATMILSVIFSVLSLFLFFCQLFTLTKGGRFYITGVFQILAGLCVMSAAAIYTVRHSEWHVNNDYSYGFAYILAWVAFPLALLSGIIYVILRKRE

The target of the assay is Peripheral myelin protein 22 (Rattus norvegicus) (UniProt P25094). Briefly: Cell-based HiBiT reporter assay to measure PMP22 protein expression in S16 Pmp22-HiBiT cells - Confirmatory screen. The conditions noted are these: S16 Schwann cells Pmp22-HiBiT, luminescence, 48 h; series mostly up to 27.9 µM. An excerpt:
Assay Provider: Jim Inglese Ph.D. National Center for Advancing Translational Science, National Institutes of Health, Rockville, MD CMT is a heterogeneous group of neurological disorders that affect approximately 1 in 2,500 people. In particular, the most common form of CMT, CMT1A is genetically linked to the duplication of the PMP22 gene which leads to Schwann cell overexpression, thus manifesting itself as a typical case of dose-sensitive diseases. […] We can further discriminate the effect of all transcriptionally active molecules on PMP22 translation or stability with an assay that incorporates a short NLuc peptide (HiBiT) at the C-terminus of expressed PMP22 (S16(f8) PMP22-HiBiT) allowing alpha complementation and luminescence detection of membrane-associated PMP22 protein. […] Miniaturization of these assays to 1536-well plate format for quantitative high throughput screening (qHTS) yielded rich data sets immediately from the qHTS assay (S16(c9) Pmp22-F2sN), when compared with data from a cell viability assay (Cell TiterGlo) to identify compounds that decreased the output signals through cellular toxicity to streamline the selection process of actives for subsequent characterization using the HiBiT assay (S16(f8) PMP22-HiBiT). […]
Take `Cc1ccc(NC(=O)c2nc(S(=O)(=O)Cc3cccc(C)c3)ncc2Cl)cc1`: the molecule was called inactive.
